Tau fluor counter = counter-screen for tau fibril formation inhibitors. tau K18 P301L Alexa594 fluorescence, heparin fibrillization. Potency, µM (top dose mostly 57.7 µM), for inactives: at the highest dose activity change, negative = decrease. 280,000 compounds, 0.93% hits. AID 1463; also: nearly all actives have a fitted effect of over 55% in size
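Human tau K18 P301L (15 uM unlabeled, 0.24 uM Alexa 594-labeled) in 100 mM sodium acetate pH 7 with 20 uM heparin, 6 hr at 37 C. ThT 30 uM added, 1 hr ambient; Alexa 594 FP and total fluorescence read at 555/632 nm.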
Tau ThT inhib = tau fibrillization inhibition (ThT binding); P10636; recombinant tau K18 P301L (four-repeat tau fragment), heparin-induced fibrillization, ThT fluorescence; Potency, µM (top dose mostly 57.4 µM), for the others: at the highest dose activity, negative = inhibition, usual class: inhibitors; 270,000 compounds, 2.1% hits; AID 1460; also: nearly all actives have a fitted effect of over 55% in size
Target sequence (P10636 561-689 P618L limits assumed): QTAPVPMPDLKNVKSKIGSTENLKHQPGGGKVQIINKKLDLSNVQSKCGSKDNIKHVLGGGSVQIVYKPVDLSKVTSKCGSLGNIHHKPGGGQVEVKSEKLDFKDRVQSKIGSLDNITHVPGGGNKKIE
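Aggregation was driven by heparin (20 uM final) acting on recombinant tau […] bearing P301L in 100 mM sodium acetate pH 7; fibrils were detected with Thioflavin T.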
VP16 counter = counter-screen for ROR gamma inhibitors: Gal4-VP16 reporter. Drosophila S2 Gal4-VP16 UAS-luciferase, luminescence, 20 h. Potency, µM (doses to about 53.6 µM), for inactives: top-dose activity, negative = inhibition, actives largely listed as inhibitors. 310,000 compounds, 3.5% hits. AID 2546;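 also: Gal4-VP16 expression switched on by copper sulfate through the metallothionein promoter; nearly all actives have a fitted effect of over 50% in size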
Tau FP inhib = blocks human tau fibril formation measured by polarization | Potency, µM (top dose mostly 57.7 µM), inactives show at the highest dose activity, negative = inhibition, actives largely listed as inhibitors | K18 P301L tau heparin fibrillization, Alexa594 FP, 6 h | 280,000 compounds, 0.39% hits | AID 1468; also: nearly all actives have a fitted effect of over 55% in size
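Compound effects on tau fibrillization are measured by Alexa 594 fluorescence polarization (ex 555, em 632 nm). K18 P301L tau is used at 15 uM with 0.24 uM labeled tracer, and 20 uM heparin induces aggregation over 6 hr at 37 C.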
RORg inh = inhibitors of mouse ROR gamma transcriptional activity; P51450; Drosophila S2 Gal4-RORgamma UAS-luciferase reporter, 20 h; Potency, µM (series often up to 53.6 µM), for the others: top-dose activity change, negative = inhibition, usual class: inhibitors; 310,000 compounds, 5.4% hits; AID 2551; also: nearly all actives have a fitted effect of over 60% in size
Target sequence (P51450 whole entry, looked up, the tested form may be a part): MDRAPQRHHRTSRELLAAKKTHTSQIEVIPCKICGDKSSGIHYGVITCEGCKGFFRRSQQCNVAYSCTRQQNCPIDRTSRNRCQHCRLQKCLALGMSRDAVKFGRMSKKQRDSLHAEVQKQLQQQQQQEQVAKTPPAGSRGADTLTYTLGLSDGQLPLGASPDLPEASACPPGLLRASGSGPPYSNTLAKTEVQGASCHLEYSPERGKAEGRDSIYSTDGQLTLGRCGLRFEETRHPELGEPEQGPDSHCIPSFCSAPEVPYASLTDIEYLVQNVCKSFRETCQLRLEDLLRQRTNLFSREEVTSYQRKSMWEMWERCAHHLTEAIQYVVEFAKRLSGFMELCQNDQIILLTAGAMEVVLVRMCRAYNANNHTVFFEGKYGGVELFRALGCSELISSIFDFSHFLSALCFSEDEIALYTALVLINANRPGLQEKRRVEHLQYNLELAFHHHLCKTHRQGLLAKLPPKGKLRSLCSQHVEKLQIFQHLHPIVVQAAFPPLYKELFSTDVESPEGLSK
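Using a luciferase readout, inhibitors were identified by reduced reporter activity in Drosophila cells coexpressing a copper-inducible Gal4–ROR gamma fusion and UAS-driven Photinus luciferase, incubated 20 hr after 700 uM copper sulfate.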
* hit, by the source's call; ? = inconclusive; . = not tested or not shown; [ ] = remark or other dose. Most compounds without a hit are left out; they make up all but 7.3% or so of the library. Calls follow the shape of the dose curve; as a rule, active = well fitted curve in the direction sought with a large enough effect; inconclusive = small, poorly fitted or top-dose-only effect, or another doubt; inactive = no such curve, though single readings can be large; an effect the other way counts as inactive or inconclusive. % is scaled to controls: 0 for no effect and ±100 for the full control effect; potency is read from the fitted curve at half-maximal effect.

SMILES	Tau fluor counter	Tau ThT inhib	VP16 counter	Tau FP inhib	RORg inh
COc1ccc2[nH]c(=O)c3c(c2c1)OC(C)(C)C=C3	-18%	-10%	25µM*	-6%	-12%
O=[N+]([O-])c1ccc(N=Nc2c(O)[nH]c3ccc(F)cc23)cc1	.	.	-20%	.	-8%
Cc1ccc(-c2nc(CS(=O)CC(=O)NCc3ccco3)c(C)o2)cc1 (configuration not stated)	.	.	-5%	.	-23%
O=C1CCCC2[C@@H]3CCC[N@+]4([O-])CCC[C@H](CN12)C34 (some centres not stated)	-5%	-7%	-5%	?	-1%
Cc1nn(CC(=O)NNC(=S)Nc2ccccc2)c(C)c1[N+](=O)[O-]	-9%	-14%	13µM*	0%	8.9µM*
COc1cc(OC)cc(C(=O)NC(=S)Nc2ccc3oc(=O)ccc3c2)c1	.	.	-5%	.	-40%
CCc1c(C)sc(NC(=S)Nc2nc(C)cc(C)n2)c1C(=O)OC	-17%	-8%	7%	-4%	-40%
CCN=c1scc(C)n1/N=C/c1cc(Br)c(O)c(Br)c1	?	?	4%	15%	-22%
CN(Cc1ccc(Cl)s1)C(=O)CCl	3%	-8%	-76%	2%	10µM*
Cc1ccccc1CSCC(=O)N/N=C/c1cccs1	-20%	-10%	-25%	-8%	18µM*
CN(c1nccc(=O)[nH]1)C1CCN(c2nc3ccccc3n2Cc2ccc(F)cc2)CC1	.	.	5%	.	33%
N#Cc1ccc(N=c2ssnc2Cl)cc1	-17%	20µM*	?	?	?
CC(C)CN1C(=O)/C(=C/c2cccs2)NC1=S	?	?	7.1µM*	11%	5µM*
O=C1/C(=C/c2ccccc2)Nc2ccccc21	-27%	13µM*	-7%	9%	0%
COc1ccc(NS(=O)(=O)c2cccc(NC(=O)C3=NN(c4ccccc4)C(=O)CC3)c2)cc1	.	.	11µM*	.	?
S=C(Nc1ccccc1)N1CCN(C(=S)Nc2ccccc2)CC1	2%	-3%	1%	1%	16%
CCOC(=O)C(c1ccccc1)C(Nc1ccc(F)cc1)c1ccccn1 (configuration not stated)	-19%	-8%	11%	0%	17%
Cc1ccc(NC(=O)CSc2nc(-c3cccs3)nc3cc(=O)[nH]n23)cc1	2%	-2%	.	-1%	.
C#CCOC(=O)c1ccccc1C(=O)n1nnc2ccccc21	-12%	?	?	-5%	18µM*
O=C(N/N=C\c1ccc([N+](=O)[O-])s1)c1cncc(Br)c1	?	14µM*	1.1µM*	13%	0.71µM*
COc1ccc(Br)cc1C(C[N+](=O)[O-])c1c(N)n(C)c(=O)n(C)c1=O (configuration not stated)	-17%	.	?	10%	?
CC1CCc2c(sc(NC(=O)Cn3nnc(-c4ccc(C(F)(F)F)cc4)n3)c2C#N)C1 (configuration not stated)	-10%	6%	.	-12%	.
Cc1ccc(C(C)C)c2oc(=O)cc(-c3ccc(-c4ccc(C(F)(F)F)cc4)cc3)c12	-8%[81.3 µM]	-13%[81.4 µM]	0%	-5%[81.3 µM]	6%
COc1cc(NC(=S)N2CCC(C(O)(c3ccccc3)c3ccccc3)CC2)cc(OC)c1	3%	9%	?	-2%	14µM*
O=C(NCc1ccc(F)cc1)c1cccc(N2CCCS2(=O)=O)c1	-1%	6%	.	-5%	.
SMILES	Tau fluor counter	Tau ThT inhib	VP16 counter	Tau FP inhib	RORg inh
CC1CCN(C(=O)/C(=C\c2cccs2)NC(=O)c2ccccc2)CC1	-18%	-12%	18µM*	-7%[2.34 µM]	2.8µM*
COc1cc2nc(=S)n3[nH]c(CCn4nc(C)cc4C)nc3c2cc1OC	-2%	-11%	0.089µM*	6%	0.056µM*
COc1cc(OC)c(Nc2cc(C)nc3ncnn23)cc1Cl	-5%	-5%	.	8%	.
O=C(c1ccccc1)c1cc(Cl)ccc1N1C(=O)C=CC1=O	-1%	11%	16µM*	-9%	?
CCOc1ccc(CNC(=O)c2ccc(Sc3ccc(C)cc3)c(N)c2)cc1OC	?	8%	.	9%	.
COc1cccc(-c2csc(N3CCN(C(=S)Nc4cccc(Cl)c4)CC3)n2)c1	?	?	18µM*	-2%	2.8µM*
COc1ccc(NS(=O)(=O)c2ccc3ccccc3c2)c2ncccc12	.	.	1.1µM*	.	0.71µM*
COCCCn1c(=S)[nH]c2sc3c(c2c1=O)CCCS3	-25%	?	2.8µM*	-9%	1µM*
CCc1ccc(NC(=O)C2CCCN(c3nn4cc(-c5ccc(OC)cc5)nc4s3)C2)cc1 (configuration not stated)	?	?	.	8%	.
CCOC(=O)C(=O)N(Nc1ccccc1C)c1ccccc1C	-22%	-6%	?	-3%[2.34 µM]	2.8µM*
O=C(NC(=S)Nc1ccccc1Cl)c1csnn1	-12%	16µM*	?	?	?
NC(=O)CC(NC(=O)c1ccc(Br)cc1)c1ccc(NCc2ccc(F)cc2)c([N+](=O)[O-])c1 (configuration not stated)	?	?	1%	-1%	26%
Cc1ccc(OCC(=O)Nc2c(C)ccc3nsnc23)cc1	.	.	-7%	.	4%
Nc1nc(-c2c[nH]c3ccccc23)cs1	16µM*[quencher]	16µM*	12%	?	7%
COc1cccc(/C=N\NC(=O)Cn2nnc3ccccc32)c1O	1%	-1%	3.2µM*	3%	1.3µM*
Clc1cccc(N2CCN(c3nc4ccccc4c4nc(-c5cccnc5)nn34)CC2)c1	-17%	-12%	.	-4%	.
CN(C)c1ccc(NC(=O)CSc2nc(N)c(C(=O)Nc3ccc(N(C)C)cc3)s2)cc1	13µM*[quencher]	2.5µM*	-14%	13%	?
O=C1N=C(N2CCOCC2)S/C1=C/c1ccc(-c2ccc(F)cc2)o1	-15%	?	-3%	5%	-1%
O=S(=O)(Nc1cccc(CCc2ccccn2)c1)c1ccc2ccccc2c1	-3%	-4%	2.5µM*	2%	7.9µM*
Cc1cccc(-c2cc3nc4c(c(N5CCOCC5)n3n2)CCCC4)c1	-10%	?	.	-1%	4%[0.365 µM]
N=C1C(c2nc3ccccc3[nH]2)=C(O)CN1c1ccc(CC(=O)O)cc1	-12%	?	6%	7%	?
Cc1c(Cl)cccc1NC(=S)NCc1ccc(F)cc1	.	.	5µM*	.	2.2µM*
CC(C)(C)C1CCC2(CC1)C(C#N)=C(SCC(=O)Nc1ccccc1)NC(=O)C2C#N (configuration not stated)	?	6%	?	22µM*	0%
CC(=O)Nc1ccc(-c2cc(-c3ccc(NC(C)=O)cc3)nc(-c3ccccc3)n2)cc1	-8%	15%	0%	14µM*	1%
CC1=NN(C(=O)Cn2nc([N+](=O)[O-])c(Br)c2C)C(O)(C(F)(F)F)C1 (configuration not stated)	2%	-1%	?	3%	10µM*
Cn1c(-c2csc(-c3ccccc3)n2)n[nH]c1=S	0%	1%	-5%	-5%	7%
